Inconclusive results are not listed. Active and inactive are the calls of the source. Rule for the calls: active = hit-call score of the fitted dose curve at least 0.9, where 1 is the maximum; inconclusive = response in the unintended direction; inactive = score below 0.9.
How the values were obtained:
[1] = target: human Leukotriene B4 Receptor 1 (LTB4-BLT1), LTB4R (gene 1241) (UniProt Q15722); assay: NVS_GPCR_hLTB4_BLT1: NovaScreen (NVS) G Protein-Coupled Receptor Assay for human Leukotriene B4 Receptor 1 (LTB4-BLT1) (AID 2283271)
Summary of the method: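 Cell-free human neutrophil receptor preparation, 1 h exposure, radioligand binding read by filter scintillation counting. Single 25 uM duplicate screen, then concentration series topping at 50 uM; binding loss scored against DMSO baseline.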

[2] = target: human Adrenergic, Beta 3 Receptor (Adrb3), ADRB3 (gene 155) (UniProt P13945); assay: NVS_GPCR_hAdrb3: NovaScreen (NVS) G Protein-Coupled Receptor Assay for human Adrenergic, Beta 3 Receptor (Adrb3) (AID 2283262)
Summary of the method: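 A cell-free filter binding assay read by scintillation counting, with displacement of a specific radioligand measured after 1 hour. The receptor source was SK-N-MC extracts (cells pretreated with isoproterenol and 8-bromo-cAMP). Compounds were first tested at 25 uM in duplicate and then in concentration series.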

[3] = target: human Endothelin Receptor Type B (ETB), EDNRB (gene 1910) (UniProt P24530); assay: NVS_GPCR_hETB: NovaScreen (NVS) G Protein-Coupled Receptor Assay for human Endothelin Receptor Type B (ETB) (AID 2283267)
Summary of the method: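 Filter-based scintillation readout of radioligand displacement, 4 h, using membranes from human astrocytoma cells. Actives from a 25 uM duplicate screen were retested in concentration-response (top 50 uM) relative to DMSO baseline.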

[4] = target: human Adrenergic, Alpha 2A Receptor (Adra2A), ADRA2A (gene 150) (UniProt P08913); assay: NVS_GPCR_hAdra2A: NovaScreen (NVS) G Protein-Coupled Receptor Assay for human Adrenergic, Alpha 2A Receptor (Adra2A) (AID 2283257)
Summary of the method: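 Displacement of a specific radioligand from HT29 membrane protein was counted by filter scintillation after 1 h. Compounds were screened in duplicate at 25 uM, and actives were retested in concentration series. Fitting was positive-direction against DMSO.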

[5] = target: human Dopamine Receptor D4.4 (DRD4.4), DRD4 (gene 1815) (UniProt P21917); assay: NVS_GPCR_hDRD4.4: NovaScreen (NVS) G Protein-Coupled Receptor Assay for human Dopamine Receptor D4.4 (DRD4.4) (AID 2283264)
Summary of the method: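 Filter-binding assay with a tritiated or iodinated ligand, cell-free receptor prepared from CHO, 1 hour. Loss of bound radioactivity versus DMSO; single 25 uM duplicate screen, then concentration-response for actives.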

[6] = target: human Adrenergic, Alpha 2c Receptor (Adra2C), ADRA2C (gene 152) (UniProt P18825); assay: NVS_GPCR_hAdra2C: NovaScreen (NVS) G Protein-Coupled Receptor Assay for human Adrenergic, Alpha 2c Receptor (Adra2C) (AID 2283259)
Summary of the method: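 Screened first in duplicate at 25 uM, with actives then run as concentration series. Membranes from Sf9 cells were exposed for 1 h, and displacement of radioligand was counted after filtration, using DMSO as baseline.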

[7] = target: human Adrenergic, Beta 1 Receptor (Adrb1), ADRB1 (gene 153) (UniProt P08588); assay: NVS_GPCR_hAdrb1: NovaScreen (NVS) G Protein-Coupled Receptor Assay for human Adrenergic, Beta 1 Receptor (Adrb1) (AID 2283258)
Summary of the method: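 Membranes/protein extracted from human neuroepithelioma cells, radioligand competition binding read by filtration and scintillation 2 h post-dose. Single 25 uM duplicate screen, then concentration-response follow-up; DMSO as negative control.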

[8] = target: Type-1 angiotensin II receptor (Homo sapiens) (UniProt P30556); assay: NVS_GPCR_hAT1: NovaScreen (NVS) G Protein-Coupled Receptor Assay for human Angiotensin II receptor type 1 (AT1) (AID 2283263)
Summary of the method: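 Hits from a 25 uM duplicate screen (threshold e.g. 30% inhibition) were run in concentration-response with 50 uM top concentration. Displacement of specific radioligand from KAN-TS membrane preparations measured after 3 h by filter scintillation, DMSO as baseline.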

[9] = target: human Neuropeptide Receptor Y1 (NPY1), NPY1R (gene 4886) (UniProt P25929); assay: NVS_GPCR_hNPY1: NovaScreen (NVS) G Protein-Coupled Receptor Assay for human Neuropeptide Receptor Y1 (NPY1) (AID 2283276)
Summary of the method: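 Displacement of specific radioligand from NPY1 receptor of SK-N-MC origin, read by filtration and scintillation after 1 h. Compounds first tested at 25 uM in duplicate, then actives in concentration series; signal loss relative to DMSO.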

[10] = target: Beta-2 adrenergic receptor (Homo sapiens) (UniProt P07550); assay: NVS_GPCR_hAdrb2: NovaScreen (NVS) G Protein-Coupled Receptor Assay for human Adrenergic, Beta 2 Receptor (Adrb2) (AID 2283261)
Summary of the method: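 Compounds screened in duplicate at 25 uM, then actives in concentration series. Human beta-2 receptor from CHO material, cell-free; radioligand displacement after 1 h measured by filtration and scintillation against DMSO baseline.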

[11] = target: human Dopamine Receptor D2 (DRD2), DRD2 (gene 1813) (UniProt P14416); assay: NVS_GPCR_hDRD2s: NovaScreen (NVS) G Protein-Coupled Receptor Assay for human Dopamine Receptor D2 (DRD2) (AID 2283266)
Summary of the method: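 Test compound (25 uM, duplicate in the primary screen; concentration series at follow-up) competed with radioligand for human DRD2 in CHO-derived membrane protein. Filter-based scintillation counting was done 1.5 hours after dosing, with loss of signal analysed against DMSO.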

[12] = target: human Histamine 1 Receptor (H1), HRH1 (gene 3269) (UniProt P35367); assay: NVS_GPCR_hH1: NovaScreen (NVS) G Protein-Coupled Receptor Assay for human Histamine 1 Receptor (H1) (AID 2283268)
Summary of the method: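 Filter-based scintillation detection of radioligand binding to human H1, 1 h incubation; chemicals screened in duplicate at 25 uM, then concentration-response; signal loss relative to DMSO taken as activity.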

[13] = target: D(1A) dopamine receptor (Homo sapiens) (UniProt P21728); assay: NVS_GPCR_hDRD1: NovaScreen (NVS) G Protein-Coupled Receptor Assay for human Dopamine Receptor D1 (DRD1) (AID 2283269)
Summary of the method: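 Cell-free radioligand binding to human DRD1 from HEK293 membranes, read 1 h after dosing by filter-based scintillation counting. Loss of signal versus DMSO baseline marks displacement. Primary screen at 25 uM single concentration in duplicate; actives followed up in concentration series.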

[14] = target: Muscarinic acetylcholine receptor M1 (Homo sapiens) (UniProt P11229); assay: NVS_GPCR_hM1: NovaScreen (NVS) G Protein-Coupled Receptor Assay for human Muscarinic, M1 Receptor (AID 2283270)
Summary of the method: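 Actives from a duplicate 25 uM single-point screen were retested in concentration series. Binding measured as displacement of a radioligand from CHO-derived receptor preparation, 1 h incubation, filtration and scintillation counting, analysed as signal loss against DMSO.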

[15] = target: Muscarinic acetylcholine receptor M3 (Homo sapiens) (UniProt P20309); assay: NVS_GPCR_hM3: NovaScreen (NVS) G Protein-Coupled Receptor Assay for human Muscarinic, M3 Receptor (AID 2283272)
Summary of the method: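 Radioligand displacement binding on human M3 receptor in CHO-derived membranes, 1 h incubation, filter-based scintillation counting. Primary screen in duplicate at 25 uM; actives followed up in concentration series; loss of signal versus DMSO.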

[16] = target: Muscarinic acetylcholine receptor M2 (Homo sapiens) (UniProt P08172); assay: NVS_GPCR_hM2: NovaScreen (NVS) G Protein-Coupled Receptor Assay for human Muscarinic, M2 Receptor (AID 2283273)
Summary of the method: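 Radioligand competition binding, cell-free, receptor from CHO; 1 h incubation; scintillation detection. Primary testing at 25 uM in duplicate.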

[17] = target: human Muscarinic, M4 Receptor, CHRM4 (gene 1132) (UniProt P08173); assay: NVS_GPCR_hM4: NovaScreen (NVS) G Protein-Coupled Receptor Assay for human Muscarinic, M4 Receptor (AID 2283274)
Summary of the method: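 Filter-based scintillation counting of radioligand bound to CHO-expressed human M4 preparations after 1 h; loss of signal fitted versus DMSO. Initial duplicate testing at 25 uM, concentration-response follow-up for actives.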

[18] = target: Muscarinic acetylcholine receptor M5 (Homo sapiens) (UniProt P08912); assay: NVS_GPCR_hM5: NovaScreen (NVS) G Protein-Coupled Receptor Assay for human Muscarinic, M5 Receptor (AID 2283275)
Summary of the method: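 Chemicals passing a primary duplicate screen at 25 uM were run as singleton concentration series, maximum 50 uM. Displacement of a specific radioligand from CHO-extracted receptor was read by filter scintillation after 1 h, relative to DMSO.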

[19] = target: human Adenosine A2a Receptor (AdoRA2a), ADORA2A (gene 135) (UniProt P29274); assay: NVS_GPCR_hAdoRA2a: NovaScreen (NVS) G Protein-Coupled Receptor Assay for human Adenosine A2a Receptor (AdoRA2a) (AID 2283256)
Summary of the method: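 HEK293-derived receptor preparation, radioligand displacement, 1.5 h, filtration + scintillation read. Loss of bound signal scored vs DMSO. Single-point 25 uM in duplicate first, then concentration-response for actives.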

[20] = target: human Endothelin Receptor Type A (ETA), EDNRA (gene 1909) (UniProt P25101); assay: NVS_GPCR_hETA: NovaScreen (NVS) G Protein-Coupled Receptor Assay for human Endothelin Receptor Type A (ETA) (AID 2283265)
Summary of the method: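 Binding of radioligand to membrane protein extracted from SH-SY5Y cells was read by filtration and scintillation after 3 h. Compounds were screened at 25 uM in duplicate, with hits followed up in singleton concentration series to 50 uM.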

Measured: AC50

Sequence of human Neuropeptide Receptor Y1 (NPY1), NPY1R (gene 4886) (P25929 whole entry, looked up): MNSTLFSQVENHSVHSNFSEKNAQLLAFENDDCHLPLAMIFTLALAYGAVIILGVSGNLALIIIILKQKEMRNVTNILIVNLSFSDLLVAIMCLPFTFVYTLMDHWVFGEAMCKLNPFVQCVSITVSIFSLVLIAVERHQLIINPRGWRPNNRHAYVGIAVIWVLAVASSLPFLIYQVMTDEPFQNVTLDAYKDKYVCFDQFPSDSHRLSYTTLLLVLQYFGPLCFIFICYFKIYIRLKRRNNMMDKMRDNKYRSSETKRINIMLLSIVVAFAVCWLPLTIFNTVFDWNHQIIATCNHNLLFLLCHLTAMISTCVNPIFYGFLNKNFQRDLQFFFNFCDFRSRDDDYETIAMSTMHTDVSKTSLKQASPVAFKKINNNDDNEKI
Sequence of human Leukotriene B4 Receptor 1 (LTB4-BLT1), LTB4R (gene 1241) (Q15722 whole entry, looked up): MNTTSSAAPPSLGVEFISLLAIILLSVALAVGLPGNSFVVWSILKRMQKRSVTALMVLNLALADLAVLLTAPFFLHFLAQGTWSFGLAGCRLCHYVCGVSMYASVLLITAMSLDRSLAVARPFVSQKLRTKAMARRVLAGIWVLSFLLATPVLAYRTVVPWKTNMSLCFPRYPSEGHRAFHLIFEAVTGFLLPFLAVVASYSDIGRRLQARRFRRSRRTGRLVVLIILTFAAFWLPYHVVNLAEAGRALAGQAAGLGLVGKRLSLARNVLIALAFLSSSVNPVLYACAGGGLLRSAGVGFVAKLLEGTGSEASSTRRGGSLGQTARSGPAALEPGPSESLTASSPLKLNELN
Sequence of human Adrenergic, Alpha 2c Receptor (Adra2C), ADRA2C (gene 152) (P18825 whole entry, looked up): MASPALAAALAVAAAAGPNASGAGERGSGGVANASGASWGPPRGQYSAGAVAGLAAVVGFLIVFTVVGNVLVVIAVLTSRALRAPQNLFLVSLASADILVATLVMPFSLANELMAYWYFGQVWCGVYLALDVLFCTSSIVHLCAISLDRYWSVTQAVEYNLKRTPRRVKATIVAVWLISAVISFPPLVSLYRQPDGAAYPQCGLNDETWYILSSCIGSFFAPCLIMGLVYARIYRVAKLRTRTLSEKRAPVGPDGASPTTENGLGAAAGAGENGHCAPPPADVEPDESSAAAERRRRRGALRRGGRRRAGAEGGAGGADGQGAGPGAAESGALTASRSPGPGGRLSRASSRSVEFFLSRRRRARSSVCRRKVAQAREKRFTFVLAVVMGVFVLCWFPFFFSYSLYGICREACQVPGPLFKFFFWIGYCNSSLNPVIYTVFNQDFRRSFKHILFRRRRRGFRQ
Sequence of human Histamine 1 Receptor (H1), HRH1 (gene 3269) (P35367 whole entry, looked up): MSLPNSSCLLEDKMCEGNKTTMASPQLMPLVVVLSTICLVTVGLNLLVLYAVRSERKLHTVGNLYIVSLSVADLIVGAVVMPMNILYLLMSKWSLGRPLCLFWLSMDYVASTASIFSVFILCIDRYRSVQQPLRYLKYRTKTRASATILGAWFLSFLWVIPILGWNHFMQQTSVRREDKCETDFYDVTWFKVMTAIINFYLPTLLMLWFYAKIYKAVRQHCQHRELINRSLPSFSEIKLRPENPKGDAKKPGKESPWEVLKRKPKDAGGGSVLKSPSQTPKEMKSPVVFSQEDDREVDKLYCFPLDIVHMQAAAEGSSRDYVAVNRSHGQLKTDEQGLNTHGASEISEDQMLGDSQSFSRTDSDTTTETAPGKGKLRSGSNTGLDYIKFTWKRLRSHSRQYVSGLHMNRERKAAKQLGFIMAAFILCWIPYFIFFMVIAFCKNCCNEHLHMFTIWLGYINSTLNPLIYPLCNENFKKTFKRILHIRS
Sequence of human Dopamine Receptor D4.4 (DRD4.4), DRD4 (gene 1815) (P21917 whole entry, looked up): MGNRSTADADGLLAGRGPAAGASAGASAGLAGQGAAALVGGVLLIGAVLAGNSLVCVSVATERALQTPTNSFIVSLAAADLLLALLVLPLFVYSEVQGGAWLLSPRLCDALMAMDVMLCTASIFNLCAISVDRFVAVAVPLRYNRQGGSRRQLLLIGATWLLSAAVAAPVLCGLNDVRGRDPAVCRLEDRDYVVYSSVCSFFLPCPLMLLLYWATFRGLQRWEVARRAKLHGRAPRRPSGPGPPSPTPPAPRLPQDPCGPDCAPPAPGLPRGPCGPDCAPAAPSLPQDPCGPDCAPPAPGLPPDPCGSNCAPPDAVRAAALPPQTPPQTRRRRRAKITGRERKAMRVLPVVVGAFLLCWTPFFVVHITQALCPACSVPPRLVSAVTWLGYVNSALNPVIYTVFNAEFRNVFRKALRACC
Sequence of human Muscarinic, M4 Receptor, CHRM4 (gene 1132) (P08173 whole entry, looked up): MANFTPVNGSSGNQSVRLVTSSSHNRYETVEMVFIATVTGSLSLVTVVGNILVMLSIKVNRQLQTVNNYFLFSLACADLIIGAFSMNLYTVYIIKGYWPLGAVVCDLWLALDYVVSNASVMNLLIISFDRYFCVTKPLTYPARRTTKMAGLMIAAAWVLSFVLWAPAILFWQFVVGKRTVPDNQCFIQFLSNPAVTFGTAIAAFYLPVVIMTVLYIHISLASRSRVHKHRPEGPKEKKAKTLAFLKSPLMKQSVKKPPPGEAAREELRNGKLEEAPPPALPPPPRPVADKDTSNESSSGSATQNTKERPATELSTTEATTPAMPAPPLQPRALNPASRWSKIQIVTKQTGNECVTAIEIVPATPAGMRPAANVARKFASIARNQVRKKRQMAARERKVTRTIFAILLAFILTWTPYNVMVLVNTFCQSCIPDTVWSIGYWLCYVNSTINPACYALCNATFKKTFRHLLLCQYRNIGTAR
Sequence of Muscarinic acetylcholine receptor M5 (Homo sapiens) (P08912 whole entry, looked up): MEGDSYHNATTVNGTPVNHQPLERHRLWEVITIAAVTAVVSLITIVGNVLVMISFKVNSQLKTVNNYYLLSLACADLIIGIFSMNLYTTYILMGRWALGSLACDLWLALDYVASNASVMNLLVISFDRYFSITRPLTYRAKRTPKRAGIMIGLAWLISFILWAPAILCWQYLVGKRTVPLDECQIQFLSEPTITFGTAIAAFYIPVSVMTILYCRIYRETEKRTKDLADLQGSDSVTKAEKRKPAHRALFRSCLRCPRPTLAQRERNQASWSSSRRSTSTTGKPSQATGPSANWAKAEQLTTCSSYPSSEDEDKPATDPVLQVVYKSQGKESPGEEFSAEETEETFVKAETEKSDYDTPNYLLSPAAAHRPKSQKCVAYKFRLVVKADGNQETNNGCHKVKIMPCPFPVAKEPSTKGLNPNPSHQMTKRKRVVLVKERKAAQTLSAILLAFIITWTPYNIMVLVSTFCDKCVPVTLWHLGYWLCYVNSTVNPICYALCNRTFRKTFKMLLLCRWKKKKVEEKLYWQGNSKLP
Sequence of Muscarinic acetylcholine receptor M1 (Homo sapiens) (P11229 whole entry, looked up): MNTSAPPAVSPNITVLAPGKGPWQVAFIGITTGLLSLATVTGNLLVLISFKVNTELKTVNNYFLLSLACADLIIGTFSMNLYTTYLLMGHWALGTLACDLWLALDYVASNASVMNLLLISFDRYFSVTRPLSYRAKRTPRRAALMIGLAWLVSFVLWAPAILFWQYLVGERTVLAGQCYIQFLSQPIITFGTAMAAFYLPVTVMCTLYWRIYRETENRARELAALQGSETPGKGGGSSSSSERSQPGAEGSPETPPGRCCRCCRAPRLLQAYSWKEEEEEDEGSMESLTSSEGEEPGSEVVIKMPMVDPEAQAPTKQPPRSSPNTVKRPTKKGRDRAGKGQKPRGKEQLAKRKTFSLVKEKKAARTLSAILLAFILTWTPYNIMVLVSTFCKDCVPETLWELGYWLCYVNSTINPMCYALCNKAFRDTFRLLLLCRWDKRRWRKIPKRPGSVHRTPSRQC
Sequence of human Adrenergic, Beta 1 Receptor (Adrb1), ADRB1 (gene 153) (P08588 whole entry, looked up): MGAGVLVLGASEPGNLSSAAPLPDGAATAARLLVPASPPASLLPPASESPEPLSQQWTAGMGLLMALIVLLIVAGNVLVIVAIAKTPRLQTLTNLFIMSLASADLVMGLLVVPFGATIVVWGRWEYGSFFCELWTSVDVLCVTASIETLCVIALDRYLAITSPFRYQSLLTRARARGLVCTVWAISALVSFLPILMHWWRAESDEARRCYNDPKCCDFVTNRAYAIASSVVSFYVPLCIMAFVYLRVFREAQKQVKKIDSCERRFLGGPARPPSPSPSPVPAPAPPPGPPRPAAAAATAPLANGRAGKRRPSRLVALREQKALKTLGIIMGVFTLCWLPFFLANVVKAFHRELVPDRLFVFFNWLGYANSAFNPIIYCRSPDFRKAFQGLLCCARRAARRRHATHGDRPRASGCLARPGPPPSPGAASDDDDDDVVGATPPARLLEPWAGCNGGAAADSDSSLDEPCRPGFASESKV
Sequence of Type-1 angiotensin II receptor (Homo sapiens) (P30556 whole entry, looked up): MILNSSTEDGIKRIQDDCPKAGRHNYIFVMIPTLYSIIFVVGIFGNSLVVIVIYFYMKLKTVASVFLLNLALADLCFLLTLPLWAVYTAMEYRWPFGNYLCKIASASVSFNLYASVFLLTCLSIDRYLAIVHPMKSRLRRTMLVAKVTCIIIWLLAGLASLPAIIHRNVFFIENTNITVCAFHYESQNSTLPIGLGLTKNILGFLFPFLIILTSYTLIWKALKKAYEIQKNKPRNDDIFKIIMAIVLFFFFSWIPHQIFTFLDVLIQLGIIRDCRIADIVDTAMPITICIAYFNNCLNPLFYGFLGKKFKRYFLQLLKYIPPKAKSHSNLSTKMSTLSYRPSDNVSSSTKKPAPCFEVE
Sequence of human Adrenergic, Alpha 2A Receptor (Adra2A), ADRA2A (gene 150) (P08913 whole entry, looked up): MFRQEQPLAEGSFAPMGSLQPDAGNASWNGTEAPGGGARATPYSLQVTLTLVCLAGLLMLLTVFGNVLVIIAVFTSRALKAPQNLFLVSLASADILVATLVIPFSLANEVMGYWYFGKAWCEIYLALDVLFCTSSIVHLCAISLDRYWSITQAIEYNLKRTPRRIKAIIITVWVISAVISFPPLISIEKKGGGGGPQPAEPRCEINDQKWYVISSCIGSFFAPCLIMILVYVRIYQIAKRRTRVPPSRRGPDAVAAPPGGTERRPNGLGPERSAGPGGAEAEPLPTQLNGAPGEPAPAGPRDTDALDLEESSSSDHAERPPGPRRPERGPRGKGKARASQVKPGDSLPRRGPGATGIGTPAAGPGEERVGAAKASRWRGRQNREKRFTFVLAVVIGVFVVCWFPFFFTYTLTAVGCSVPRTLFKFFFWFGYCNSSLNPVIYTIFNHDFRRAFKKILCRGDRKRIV

NC(N)=O
inactive: [1]

OCC(CO)(CO)CO
inactive: [2] | [3] | [1]

O=C(NO)C1(NS(=O)(=O)c2ccc(Oc3ccc(F)cc3)cc2)CCOCC1
active: [4] 25 µM | [5] 25 µM

CCCCCCCC1CCC(=O)O1 (stereo not given)
inactive: [1]

O=C(O)c1ccc2c(c1)nc(C(=O)NC1CCN(C3CC3)CC1)n2Cc1cc(-c2ccc(Cl)s2)on1
inactive: [6]
active: [4] 0.308 µM

CCN(CC)C(=S)SSC(=S)N(CC)CC
inactive: [8]
active: [7] 2.55 µM | [9] 17.5 µM

CC(C)CCCCCCOC(=O)C1CCCCC1C(=O)OCCCCCCC(C)C (stereo not given)
inactive: [10]

c1ccc(C(O[C@@H]2CCCN(CCc3ccc4c(c3)OCO4)C2)c2ccccc2)cc1
active: [4] 18 µM | [7] 25 µM | [6] 2.51 µM | [10] 13.5 µM | [5] 14.8 µM | [11] 5.47 µM | [12] 5.62 µM | [13] 4.11 µM | [14] 0.031 µM | [15] 0.0184 µM | [16] 0.0461 µM | [17] 0.0501 µM | [18] 0.00937 µM
inactive: [2] | [9]

O=S(=O)(O)c1ccc(N=Nc2c(O)ccc3cc(S(=O)(=O)O)ccc23)cc1
active: [19] 35 µM | [5] 32 µM | [11] 8.72 µM | [13] 38.4 µM
inactive: [4] | [15] | [17]

CCCCCCCCN(C)C
inactive: [2] | [12]

COCc1nnc(-c2ccc[n+]([O-])c2)n1-c1c(Cl)c(Cl)cc2[nH]c(=O)c(=O)[nH]c12
inactive: [19]

CC[C@H](C)C(=O)O[C@H]1C[C@H](O)C=C2C=C[C@H](C)[C@H](CC[C@@H](O)C[C@@H](O)CC(=O)O)[C@H]21
inactive: [20]

Cc1ncc([C@@H](CCCCCCc2ccc3c(n2)NCCC3)CC(=O)O)cn1
active: [4] 13.7 µM | [6] 16.2 µM | [16] 19.2 µM

O=c1[nH]cnc2c1ncn2[C@H]1CC[C@@H](CO)O1
inactive: [5] | [13]
active: [11] 32.7 µM

Cc1nccn1-c1ccc(Sc2cccc(C3(C(N)=O)CCOCC3)c2)cc1
active: [19] 4.51 µM | [14] 7.4 µM | [16] 6.6 µM | [17] 6.73 µM
inactive: [8] | [15] | [18]

COc1cc(C(C)C)c2c(c1)S(=O)(=O)N(COc1cc(=O)n3cccc(OCCN4CCCCC4)c3n1)C2=O
active: [4] 2.83 µM | [6] 0.424 µM | [11] 1.6 µM | [13] 6.25 µM | [14] 2 µM | [15] 8.91 µM | [16] 0.681 µM | [17] 3.98 µM | [18] 3.71 µM

C=CCc1cc(S(=O)(=O)c2ccc(O)c(CC=C)c2)ccc1O
inactive: [17]
active: [19] 15.6 µM | [7] 20.1 µM | [6] 8.06 µM | [8] 17.1 µM | [5] 25 µM | [11] 33.1 µM | [13] 9.78 µM | [18] 25 µM

c1ccc2cc3ccccc3cc2c1
inactive: [12]

OC(CCl)CCl
active: [4] 25 µM

CCn1nc(C)c2c1C(=O)NCC(c1ccc(O)cc1)=N2
active: [19] 10.2 µM
inactive: [4] | [6] | [2] | [12] | [13] | [14] | [16] | [17] | [18] | [9]

CCc1ccc(O)c(C(C)(C)C)c1
inactive: [19] | [11]

CCCCCCCCCC
inactive: [19] | [7] | [6] | [11] | [13] | [16] | [17] | [9]

CCCCCCCC/C=C\CCCCCCCC(=O)OC[C@@H](O)[C@H]1OC[C@H](O)[C@H]1O
active: [7] 43.1 µM | [13] 34.5 µM

CCCCCCCCCCCCCCCCOS(=O)(=O)O
inactive: [11]
active: [7] 3.47 µM | [6] 3.6 µM | [5] 12.5 µM | [12] 18.1 µM | [13] 4.49 µM | [15] 8.33 µM | [18] 8.94 µM

OCc1c[nH]c2ccccc12
inactive: [19]

NNC(=O)c1ccncc1
inactive: [4]
